Literature values as cited in PMC11062922 (Nature Chemical Biology, 2023).

Assays:
[1] = system: JAK1(JH2domain-pseudokinase)
[2] = system: JAK2(JH1domain-catalytic)
[3] = system: RSK1(Kin.Dom.1-N-terminal)
[4] = system: RSK3(Kin.Dom.1-N-terminal)
[5] = system: TYK2(JH2domain-pseudokinase)

Measured: KINOMEScan

COc1cc(Nc2ncc3c(C)nc(-c4cc5ccccc5[nH]4)n3n2)cc(OC)c1OC [GW869516X]
active: AMPK-alpha1 89% | AMPK-alpha2 61% | BLK 60% | CIT 100% | CLK1 88% | CLK2 75% | CSNK2A1 96.4% | CSNK2A2 99.7% | DDR1 52% | DDR2 52% | DYRK1A 85% | DYRK1B 81% | EPHB1 58% | FLT3-autoinhibited 75% | FLT3 96.3% | GCN2(Kin.Dom.2,S808G) 88% | HIPK1 79% | INSRR 53% | [1] 98.5% | [2] 54% | KIT 72% | LCK 71% | MAP3K4 52% | MEK5 78% | MERTK 56% | MLK1 93.8% | MLK2 89% | MLK3 87% | NEK11 86% | NEK2 70% | NEK3 89% | NEK5 99% | NEK6 99.6% | NEK7 99.7% | NEK9 90% | PAK3 69% | PIP5K1C 89% | PIP5K2C 90.3% | PKAC-beta 51% | [3] 91.7% | [4] 66% | SLK 63% | SRC 90.1% | STK16 86% | SYK 53% | TBK1 58% | [5] 82% | ULK2 51% | WEE2 85%
